Compound activity as filed in PubChem BioAssay.
SARS PLP yeast = SARS-CoV PLP inhibition in yeast | S. cerevisiae expressing SARS-CoV PLpro, growth rescue | 330,000 compounds, 0.19% hits | Potency, µM (highest dose often 32.9 µM), for inactives: at the highest dose activity, positive = growth rescue, usual class: activators; calls by dose curve; also: potency is read from the fitted curve at half-maximal effect; 0% is about no effect; nearly all actives have a fitted effect of over 55% in size
Pf growth 96h = inhibits malaria parasite growth, 96 h; Potency, µM (doses to about 28.7 µM), for inactives: at the top dose activity change, negative = inhibition, usual class: inhibitors; P. falciparum luciferase reporter growth, 96 h; 320,000 compounds, 6.9% hits; also: potency is read from the fitted curve at half-maximal effect; % is scaled to controls: 0 for no effect and ±100 for the full control effect
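Plates of compound plus infected erythrocytes (2% hematocrit, 0.05% parasitemia final) incubate 96 hours, 37 C, 5% CO2. Detection reagent added; reduced luminescence from the parasites' luciferase reporter flags inhibition.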
Pf growth 48h = inhibits P. falciparum growth in the first generation, 48 h | 310,000 compounds, 5.9% hits | Potency, µM (highest dose often 28.7 µM), for the others: at the top dose activity change, negative = inhibition, usual class: inhibitors | P. falciparum luciferase growth in erythrocytes, 48 h; also: potency is read from the fitted curve at half-maximal effect; % is scaled to controls: 0 for no effect and ±100 for the full control effect
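A one-generation exposure of luciferase-tagged malaria parasites in RPMI 1640/Albumax erythrocyte culture, 37 C and 5% CO2. Inhibition is inferred from decreased luminescence after adding detection reagent.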
HCV inh = blocks hepatitis C virus; AID 651820; Potency, µM (highest dose often 41.8 µM), without a hit: at the highest dose activity change, negative = inhibition, most hits filed as inhibitors; 340,000 compounds, 3.4% hits; Huh7.5.1 HCVcc-Cre infection, luciferase reporter, 44 h; also: potency is read from the fitted curve at half-maximal effect; % is scaled to controls: 0 for no effect and ±100 for the full control effect
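HCVcc-Cre virus at an moi near 0.5 was added right after compound to cells cultured 4 h from seeding (1,000 cells/well). Luciferase activity was determined 44 h later, 15 min after substrate addition at RT.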
HCMV inh = blocks human cytomegalovirus replication. AID 1259415. HFF cells, HCMV-luciferase reporter, 72 h; stronger effect = lower value. activity change, negative = inhibition, % at 57.5 µM. 410,000 compounds, 4.5% hits; in the data active = activity change below about -60%; inconclusive = no clear call, values can overlap the other calls; inactive = above about -39%; also: % is scaled to controls: 0 for no effect and ±100 for the full control effect
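Compounds were evaluated in HFFs infected with an HCMV luciferase reporter virus (MOI 1 PFU/cell). Luciferase in lysates collected 72 h post infection served as the replication measure.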
Sm TGR block = blocks Schistosoma mansoni thioredoxin glutathione reductase; purified TGR, DTNB reduction, TNB absorbance 405 nm; AID 485364; Potency, µM (doses to about 114 µM), for the others: at the top dose activity change, negative = inhibition, actives largely listed as inhibitors; Q962Y6; 360,000 compounds, 3% hits; also: potency is read from the fitted curve at half-maximal effect; % is scaled to controls: 0 for no effect and ±100 for the full control effect; nearly all actives have a fitted effect of over 60% in size
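TGR 20 nM + NADPH 100 uM (dispensed conc.), cpd preinc 15 min RT; start with NADPH (500 uM addition) then DTNB (15 mM addition). Kinetic TNB absorbance, 405 nm filter. Four-parameter Hill fit across titration.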
The depositor's hits bear a star; [ ] = remark or other dose. In the library only some 15% were active in any assay of this set; here they are far more common. Unless noted, calls follow the shape of the dose curve; as a rule, active = well fitted curve in the direction sought with a large enough effect; inconclusive = small, poorly fitted or top-dose-only effect, or another doubt; inactive = no such curve, though single readings can be large; an effect the other way counts as inactive or inconclusive.

Screening O=C(CSc1nc2ncccc2[nH]1)c1ccc(F)cc1 returned SARS PLP yeast -2%, Pf growth 96h 122%, Pf growth 48h 22%, HCV inh 9%, HCMV inh -19 and Sm TGR block -1%.
Screening CC(=O)c1ccc(S(=O)(=O)Oc2ccc(-c3ccc(C(=O)O)cc3)cc2)cc1 returned SARS PLP yeast 0%, Pf growth 96h 10%, Pf growth 48h 4%, HCV inh 22%, HCMV inh -1 and Sm TGR block 3%.
O=C(Nc1cc(S(=O)(=O)N2CCCCC2)ccc1Oc1ccccc1)C1=COCCO1 was read as SARS PLP yeast 1%, Pf growth 96h 10µM*, Pf growth 48h 10µM*, HCV inh 22µM*, HCMV inh -20 and Sm TGR block -1%.
For C/C(=N/NC(=O)CN1CCN(S(=O)(=O)c2ccc(C)cc2)CC1)c1ccco1 the results were SARS PLP yeast 0%, Pf growth 96h -11%, Pf growth 48h 10%, HCV inh 1%, HCMV inh -29 and Sm TGR block -3%.
COc1ccccc1-c1nnc(C2CCN(C(=O)c3cccc(C)c3)CC2)o1 was read as HCMV inh -65* and Sm TGR block -1%.
CCOc1ccc(-c2cc(C(=O)O)c3ccccc3n2)c(OCC)c1 was read as SARS PLP yeast 21%, Pf growth 96h inconclusive, Pf growth 48h -5%, HCV inh inconclusive, HCMV inh inconclusive and Sm TGR block -6%.
`CN1CCN(c2ccc([N+](=O)[O-])c(Sc3ccccn3)c2)CC1` gave SARS PLP yeast 1%, Pf growth 96h 0.29µM*, Pf growth 48h inconclusive, HCV inh inconclusive, HCMV inh 10 and Sm TGR block 17%.
Screening CSCCC1NC(=O)N(CC(=O)Nc2ccc3c(c2)OCCO3)C1=O (configuration not stated) returned SARS PLP yeast -5%, HCV inh 13% and HCMV inh 0.
`Cc1cc(OCCN2CC2)c2ccccc2n1` gave SARS PLP yeast -1%, Pf growth 96h 10µM*, Pf growth 48h 13µM* and Sm TGR block -14%.
Screening CCCCCn1c(=O)c(C(=O)Nc2ccccc2S(N)(=O)=O)c(O)c2ccccc21 returned SARS PLP yeast 0%, Pf growth 96h 8%, Pf growth 48h 33%, HCV inh inconclusive, HCMV inh -101* and Sm TGR block 4%.
For Cc1oc(-c2cccs2)nc1CN1CCC(CO)(CCOc2ccccc2)CC1 the results were SARS PLP yeast 0%, Pf growth 96h 2%, Pf growth 48h inconclusive, HCV inh -18%, HCMV inh 0 and Sm TGR block -8%[57.1 µM].
Screening CCCn1c(=O)c(C(=O)Nc2ccccc2C)c(O)c2ccccc21 returned SARS PLP yeast -8%, Pf growth 96h 4%, Pf growth 48h 62%, HCV inh inconclusive, HCMV inh 90 and Sm TGR block 45µM*.
Screening Cn1c(SCC(=O)N2CCCC2=O)nc2ccccc21 returned SARS PLP yeast 0%, Pf growth 96h 37%, Pf growth 48h inconclusive, HCV inh 8%, HCMV inh 1 and Sm TGR block -4%.
Screening CC[C@H](C)[C@@H](NC(=O)O[C@@H]1C(=O)c2cc(Br)ccc2O[C@H]1c1cccc(OC)c1)C(=O)OC returned SARS PLP yeast -19%, Pf growth 96h 17%, Pf growth 48h 23%, HCV inh -14% and Sm TGR block -2%.
Nc1nc2c(Br)ccc(Br)c2cc1C(=O)NCc1cccc2ccccc12 was read as HCMV inh -11.
For COP(=O)(OC)C(Nc1ccccc1)c1ccccc1 (configuration not stated) the results were SARS PLP yeast 6%, Pf growth 96h 17µM*, Pf growth 48h 10%, HCV inh 6%, HCMV inh -13 and Sm TGR block -3%.
For COc1ccc(-c2nc3scc(CCNS(=O)(=O)c4ccc(F)cc4F)n3n2)cc1OC the results were HCMV inh -17 and Sm TGR block -22%.
For O=C(/C=C/c1ccc(Br)o1)Nc1nnc(C2CC2)s1 the results were SARS PLP yeast 0%, Pf growth 96h inconclusive, Pf growth 48h 24% and Sm TGR block 11µM*.
COc1ccc(NC(=O)c2ccco2)cc1NC(=O)c1c(OC)cccc1OC was read as SARS PLP yeast 0%, Pf growth 96h 2.3µM*, Pf growth 48h -6%, HCV inh 0% and Sm TGR block 3%.
`O=C(c1cc(COc2c(F)cccc2F)on1)N1CCC(c2ccccc2Cl)C1` (configuration not stated) gave SARS PLP yeast -1%, Pf growth 96h 20%, Pf growth 48h -19%, HCV inh 3%, HCMV inh 72 and Sm TGR block -19%.
For CCN(CC)CCN1C(=O)C(O)=C(C(C)=O)C1c1ccccc1[N+](=O)[O-] (configuration not stated) the results were SARS PLP yeast -1%, Pf growth 96h inconclusive, Pf growth 48h -21%, HCV inh 7%, HCMV inh 47 and Sm TGR block 45µM*.
O=C(NCCc1ccccc1F)C1CCCN(c2nc3ccccc3s2)C1 (configuration not stated) was read as SARS PLP yeast -8%, Pf growth 96h -21%, Pf growth 48h -9%, HCV inh -24%, HCMV inh 24 and Sm TGR block -14%.
For O=C(c1cc2c(s1)-c1ccccc1S(=O)(=O)C2)N1CCN(Cc2ccccc2)CC1 the results were SARS PLP yeast 15%, Pf growth 96h 69%, HCV inh 10µM*, HCMV inh -74* and Sm TGR block -8%.
`O=C(CN(c1ccc(F)cc1)S(=O)(=O)c1ccc2c(c1)OCCO2)Nc1ccccc1` gave SARS PLP yeast 4%, Pf growth 96h inconclusive, HCV inh -18%, HCMV inh inconclusive and Sm TGR block 1%.
For CC(Sc1nnc(-c2ccc(OC(F)F)cc2)n1N)C(=O)NCC1CCCO1 (configuration not stated) the results were SARS PLP yeast -2%, Pf growth 96h 6%, Pf growth 48h inconclusive, HCV inh -20%, HCMV inh -21 and Sm TGR block 4%.
Screening OCc1cc(C(O)CNCCCCCCOCCCCc2ccccc2)ccc1O (configuration not stated) returned SARS PLP yeast -1%, Pf growth 96h 12µM*, Pf growth 48h 13µM*, HCV inh 8.9µM*, HCMV inh -60* and Sm TGR block -18%.
For c1csc(-c2nc3ccccn3c2NC2CCCCC2)c1 the results were SARS PLP yeast -3%, Pf growth 96h 2%, Pf growth 48h 5%, HCV inh -15%, HCMV inh -30 and Sm TGR block 1%.
`COc1ccc(-c2nn(CCC#N)cc2C(=O)Nc2cccc(C(=O)O)c2)cc1[N+](=O)[O-]` gave SARS PLP yeast -4%, Pf growth 96h -3%, Pf growth 48h 4%, HCV inh 10%, HCMV inh 2 and Sm TGR block -21%.
For COc1cc(CN2CCc3ccccc3C2)cc([N+](=O)[O-])c1O the results were SARS PLP yeast inconclusive, Pf growth 96h -28%, Pf growth 48h 0%, HCV inh 17%, HCMV inh 5 and Sm TGR block 4%.
